PubChem BioAssay (Tox21)
Several values for one entry are separate records, joined by “and”; a condition that tells them apart may be missing. Equal values may be shown once. Inconclusive results are not listed. Activity calls are given as the source filed them. The call rests on the fitted dose curve; in most records, active means well fitted cell-killing curve with a large enough effect in the repeat runs; inconclusive means weak or mixed curves, or effect the other way; inactive means no such curve, though single readings can be large or run the other way.

test: qHTS assay for identifying genotoxic compounds that show differential cytotoxicity against isogenic chicken DT40 cell lines with known DNA damage response pathways - wild type cell line (AID 743012); details: DT40 wild type chicken cells viability, CellTiter-Glo, 40 h; series mostly up to 68.4 µM; activity change, negative = cytotoxicity: at the top concentration; further: nearly all actives have a fitted effect of over 60% in size
Text: U.S. Tox21 Program National Center for Advancing Translational Sciences [NCATS] NIH Chemical Genomics Center [NCGC] U.S. Environmental Protection Agency [EPA] National Institutes of Environmental Health Sciences [NIEHS] National Toxicology Program [NTP] U.S. Food and Drug Administration [FDA] Tox21 Assay Overview: DNA repair pathways play a critical role in cellular homeostasis by repairing DNA damage induced by endogenous processes and xenobiotics. Isogenic chicken DT40 cell lines deficient in different DNA repair pathways can be used to identify genotoxic compounds and aid in characterizing the nature of the DNA damage induced. Two DNA repair-deficient cell lines with disrupted genes, Rad54/Ku70 or Rev3, were used to screen the Tox21 10K compound library. Possible genotoxicity was based on the presence of a significant increase in cytotoxicity in one or more of the DNA repair-deficient cell lines compared to that observed in the parental DNA repair-proficient cell line. CellTiter Glo viability assay (Promega, Madison, WI) was used to measure cell viability in these cells after compound treatment. This assay includes the data from the wild type cell line.
Tox21 Assay Protocol Summary: 300 DT40 wild type cells in 5 uL/well were dispensed into white, solid-bottom 1536-well plates using a Multidrop Combi (ThermoFisher Scientific, Waltham, MA) dispenser. After the assay plates were incubated at 37 C/5% CO2 for approximately 0.5 hour, 23 nL of compounds dissolved in DMSO, positive controls or DMSO only was transferred into the assay plate by a pintool work station (Kalypsys, San Diego, CA). The assay plates were incubated at 37 C/5% CO2 for 40 hours. After 5 uL per well of CellTiter-Glo reagent was added into each well of the assay plates, the plates were incubated for 30 min at room temperature and the luminescence intensity of the plates was measured using a ViewLux (PerkinElmer, Shelton, CT) plate reader.
On the % scale 0 is the no-effect control and ±100 the full control effect; potency means the concentration at half of the fitted maximal effect.

Row | Structure (SMILES) | activity change, negative = cytotoxicity | Potency
1 | CN1CC[C@@]23CCCC[C@@H]2[C@@H]1Cc1ccc(O)cc13 | -14.8% (inactive) | 
2 | F/C(COc1ccc2c(c1)[nH]c1ccccc12)=C1/CN2CCC1CC2 |  | 5.96 µM (active)
3 | CCOc1ccc2c3c1O[C@H]1[C@@H](O)C=C[C@H]4[C@@H](C2)N(C)CC[C@@]341 | -0.842% (inactive) | 
4 | C[C@H]1CC[C@]2(NC1)O[C@H]1C[C@H]3[C@@H]4CC[C@H]5C[C@@H](O[C@@H]6O[C@H](CO)[C@H](O[C@@H]7O[C@H](CO)[C@@H](O)[C@H](O[C@@H]8OC[C@@H](O)[C@H](O)[C@H]8O)[C@H]7O[C@@H]7O[C@H](CO)[C@@H](O)[C@H](O)[C@H]7O)[C@H](O)[C@H]6O)CC[C@]5(C)[C@H]4CC[C@]3(C)[C@H]1[C@@H]2C |  | 1.88 µM (active)
5 | CCNCC(O)c1cccc(O)c1 (stereo not given) | 9.48% [at 31.4 µM] (inactive) | 
6 | COC(COC(N)=O)C1=C(N2CC2)C(=O)C(C)=C(N2CC2)C1=O (stereo not given) |  | 0.0042 µM (active)
7 | CCCSc1cc(OC)c(CCN)cc1OC |  | 0.183 µM (active)
8 | CN1CSC(=S)N(C)C1 |  | 6.08 µM (active) and 5.43 µM (active)
9 | c1ccccc1 | 10.3% (inactive) | 
10 | CC(Cc1ccccc1)NC=O (stereo not given) | 2.7% (inactive) | 
11 | O=S(=O)(O)c1cc(O)ccc1O |  | inactive
12 | c1ccc(C2(N3CCCC3)CCCCC2)cc1 |  | 5.31 µM (active)
13 | C[N+]1(C)CCCCC1COC(=O)C(O)(c1ccccc1)c1ccccc1 (stereo not given) | 14.3% (inactive) | 
14 | CCN(CC)C(=O)N[C@H]1C[C@@H]2c3cccc4[nH]cc(c34)C[C@H]2N(C)C1 |  | 29.8 µM (active)
15 | C=CCN(C1=NCCN1)c1c(Cl)cccc1Cl | 0.334% (inactive) | 
16 | COc1ccc(OC)c([C@@H](O)[C@H](C)N)c1 | 1% (inactive) | 
17 | CC(=O)OC1CN2CCC1CC2 (stereo not given) | 13% (inactive) | 
18 | C#CC(C)(O)CC (stereo not given) | -2.7% (inactive) | 
19 | CCc1cc(OC)c(C[C@@H](C)N)cc1OC |  | 56.7 µM (active)
20 | CCC1(c2ccccc2)C(=O)NC(=O)N(C)C1=O (stereo not given) | 0.989% (inactive) | 

Row | Structure (SMILES) | activity change, negative = cytotoxicity | Potency
21 | N#CC1(N2CCCCC2)CCCCC1 | 2.53% (inactive) | 
22 | O=C1C(I)=CC(=C(c2cc(I)c(O)c(I)c2)c2ccccc2C(=O)O)C=C1I | 15.5% (inactive) | 
23 | C=CC[C@]1(O)CC[C@H]2[C@@H]3CCC4=CCCC[C@@H]4[C@H]3CC[C@@]21C | 0.849% (inactive) | 
24 | O=C(Nc1ccccc1-c1ccc(Cl)cc1)c1cccnc1Cl |  | 57.8 µM (active)
25 | CCCCNC(C)(C)[P+](=O)O | 15.6% (inactive) | 
26 | CC(=O)[C@H]1CC[C@H]2[C@@H]3CC[C@@H]4C[C@H](O)CC[C@]4(C)[C@H]3CC[C@]12C | -15.2% (inactive) | 
27 | C[C@]12CCC(=O)C[C@@H]1CC[C@@H]1[C@@H]2CC[C@@]2(C)[C@H]1CC[C@]2(C)O | -5.11% (inactive) | 
28 | OC[C@@H](O)[C@H]1O[C@@H]2O[C@@H](C(Cl)(Cl)Cl)O[C@@H]2[C@H]1O | 4.8% (inactive) | 
29 | O=C(O)/C=C/C(=O)O |  | inactive
30 | CO/C=C(/C(=O)OC)c1ccccc1Oc1cc(Oc2ccccc2C#N)ncn1 |  | 0.0731 µM (active)
31 | NCC[C@H](O)C(=O)N[C@@H]1C[C@H](N)[C@@H](O[C@H]2O[C@H](CN)[C@@H](O)[C@H](O)[C@H]2N)[C@H](O[C@@H]2O[C@H](CO)[C@@H](O)[C@H]2O)[C@H]1O | 12.4% [at 31.4 µM] (inactive) | 
32 | CC1(C)S[C@@H]2[C@H](N)C(=O)N2[C@H]1C(=O)O | 5.68% [at 31.4 µM] (inactive) | 
33 | COC(=O)[C@@H]1[C@H]2CC[C@@H](C[C@H]1OC(=O)c1ccccc1)N2C | 3.96% (inactive) | 
34 | NCC(O)c1cccc(O)c1 (stereo not given) | 12% (inactive) | 
35 | C=CCC1(C(C)CCC)C(=O)N=C(S)NC1=O (stereo not given) | 11.3% (inactive) | 
36 | [2H]C([2H])([2H])[C@H](N)Cc1ccccc1 | 6.07% (inactive) | 
37 | CC1(C)[C@H](C=C(Cl)Cl)[C@H]1C(=O)OCc1c(F)c(F)cc(F)c1F | -11.3% (inactive) | 
38 | CC[N+](C)(CC)CCOC(=O)C(O)(c1ccccc1)c1ccccc1 | 15.8% (inactive) | 
39 | Oc1ccc2c3c1O[C@H]1[C@@H](O)CC[C@@]4(O)[C@@H](C2)N(CC2CCC2)CC[C@]314 | -19.4% (inactive) | 
40 | CC(C)C[C@H](CN)CC(=O)O | 4.35% (inactive) | 
